Rows were chosen to be rich in hits. Some 4.8% of all compounds tested hit in one or more screens of this group.
hcDAF-12 act – H. contortus DAF-12 activation, primary screen | HEK293 hcDAF-12 lit1-tk-luc reporter, luminescence; 0% DMSO, 100% Δ7-dafachronic acid | activation, % at 6.8 µM | actives 1.4% (n = 370,000) | AID 652067;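 active means activation above the mean of all tested compounds plus 3 SD, cut at about 5.5% in these data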;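 further: 100% = response to 3 µM Δ7-dafachronic acid high control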
DAX1 inh-1 – inhibits human nuclear receptor DAX1; actives 0.99% (n = 340,000); P51843; HEK293 Gal4-DAX1 luciferase reporter, luminescence; inhibition, % at 6.75 µM;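 active means inhibition above the mean over all tested compounds plus 3 SD, cut at about 4.2% in these data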;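 further: 0% = DAX1-transfected cells with DMSO and 100% = empty-vector control cells with DMSO; inhibition shows as a rise in luminescence from relieved DAX1 repression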
Target sequence (P51843 207-470 limits assumed): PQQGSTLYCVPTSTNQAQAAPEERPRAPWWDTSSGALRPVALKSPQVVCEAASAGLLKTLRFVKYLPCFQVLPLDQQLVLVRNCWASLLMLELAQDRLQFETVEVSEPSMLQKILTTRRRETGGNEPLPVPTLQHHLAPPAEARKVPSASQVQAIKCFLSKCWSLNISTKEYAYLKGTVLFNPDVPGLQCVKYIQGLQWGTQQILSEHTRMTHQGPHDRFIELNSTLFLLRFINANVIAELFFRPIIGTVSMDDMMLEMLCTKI
SMARCA2 activ – SMARCA2 function activation, primary screen | actives 1% (n = 370,000) | activation, % at 9.1 µM | MG213 cells, MMTV-luciferase reporter, dexamethasone, overnight | AID 652017; in the data active means activation above about 7.8%;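 further: 0% = vehicle wells and 100% = reference activator wells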
ssDAF12 agonist – S. stercoralis DAF-12 activation, primary screen. actives 1% (n = 370,000). HEK293 ssDAF-12/GRIP1 lit1-tk-luc reporter, luminescence; % of 3 µM dafachronic acid response. activation, % at 6.8 µM;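 active means activation above the mean over all tested compounds plus 3 SD, cut at about 0.9% in these data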;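 further: 0% = DMSO-only wells and 100% = 3 µM delta7-dafachronic acid wells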
hgDAF-12 ag – hgDAF-12 agonism, primary luciferase screen. HEK293 GAL4-hgDAF12 UAS-luciferase reporter, agonist luminescence; normalized to butyrate control. activation, % at 6.8 µM. actives 1.8% (n = 370,000);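 active means activation above a cutoff set at the mean of all screened compounds plus 3 SD, cut at about 10% in these data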;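 further: 0% = DMSO wells and 100% = sodium butyrate wells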
DAX1 inh-2 – blocks DAX1 repression of SF-1 activated StAR promoter. inhibition, % at 6.8 µM. HEK293T StAR-luciferase reporter, SF-1/DAX-1 repression relief. actives 1.1% (n = 370,000);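 active means inhibition above the mean over all tested compounds plus 3 SD, cut at about 3.6% in these data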;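 further: 0% = DAX-1 cells with DMSO and 100% = cells lacking DAX-1 with DMSO; higher inhibition means more luminescence from relief of DAX-1 repression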
SMARCA2 act conf – SMARCA2 activation, confirmation screen; actives 30% (n = 3,500); MG213 cells, MMTV-luciferase with dexamethasone, luminescence, overnight; MG213 cells expressing E1A, Rb sequestered; DMSO wells 0%, reference activator 100%; shares compounds with SMARCA2 activ; activation, % at 9.1 µM;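 active means activation above its plate's cutoff, the mean activation of tested wells plus 3 SD, cut at about 7.9% in these data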
VP16 Luc act – counter-screen for SMARCA2 activators: GAL4-VP16 luciferase reporter activation. actives 41% (n = 3,500). shares compounds with SMARCA2 activ. activation, % at 9.1 µM. HEK293 GAL4-VP16 pG5luc reporter, luciferase luminescence; scaled: DMSO wells 0%, SAHA wells 100%;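 active means activation above the solvent-only control well mean plus 3 SD, averaged across control plates, cut at about 5.2% in these data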
Numbers without * were called inactive; . = not tested or not shown.

SMILES	hcDAF-12 act	DAX1 inh-1	SMARCA2 activ	ssDAF12 agonist	hgDAF-12 ag	DAX1 inh-2	SMARCA2 act conf	VP16 Luc act
NS(=O)(=O)c1ccc(CCNC(=O)CSc2nc3ccsc3c(=O)n2CCCCCC(=O)O)cc1	1.8	1.6	2.0	-0.6	1.3	-0.5	.	.
O=C(Nc1ccc(OCC(=O)N2CCOCC2)cc1)Nc1cccc2ccccc12	-0.4	0.0	3.3	-1.0	1.8	-0.1	.	.
O=C(/C=C1\SC(=O)NC1=O)Nc1ccc(F)cc1	1.5	-0.4	8.4*	-1.0	3.0	-0.3	6.1	1.5
C=CCn1c(SCC(=O)Nc2ccc(Br)cc2)nc(O)cc1=O	-0.6	0.4	-1.2	-0.9	-1.7	-2.4	.	.
CCNC(=O)C1(C)CCCN(Cc2ccc(Oc3ccccc3)cc2)C1 (centres undefined)	0.5	.	1.2	-1.1	-1.3	0.8	.	.
N#CC1=C2CCCCC2(O)NC1=O (centres undefined)	-0.9	1.6	6.2	-1.3	-0.9	-0.5	.	.
COc1ccc(-c2nc(-c3ccc(Br)o3)no2)cc1OC	3.9	0.9	-0.3	-0.7	5.4	0.9	.	.
Cc1nn(-c2ccccc2)c2sc(C(=O)NC3CCCCCCC3)cc12	-0.3	.	-6.2	-0.9	4.0	-0.5	.	.
COc1ccc(-n2c(SCC(=O)NCC3CCCO3)nc3ccccc3c2=O)cc1Cl (centres undefined)	-2.0	-0.4	-3.0	-1.3	-4.1	-2.2	.	.
CC(=O)c1ccc(NC(=O)c2ccn[nH]2)cc1	4.5	1.8	8.2*	-0.2	7.5	2.0	8.0*	8.0*
COc1ccc(-c2nc3ccccn3c2C=O)cc1	5.7*	-0.9	8.7*	0.0	9.8	1.4	7.6	9.0*
CCCCN(C)CCn1c(=S)[nH]c2ccc(N3CCOCC3)cc2c1=O	-2.3	1.0	9.7*	-1.0	-2.2	-0.1	-0.9	2.2
O=C(CCNS(=O)(=O)c1ccc(OC(F)(F)F)cc1)N1CCN(C/C=C/c2ccccc2)CC1	-1.3	-0.8	-3.1	-1.5	-3.5	-6.0	.	.
COc1ccccc1-c1cc(C(=O)Nc2cccnc2Cl)no1	-1.5	-1.3	2.6	-1.3	-1.1	-0.3	.	.
COc1ccc2cc(C#N)c(SCC(=O)NNC(=O)Cc3ccccc3)nc2c1	-0.1	-0.7	9.1*	-0.7	0.4	-0.5	0.9	1.2
O=C(CSc1nnnn1-c1ccc(O)cc1)c1cc2ccccc2o1	1.6	-0.9	-5.1	-1.0	-1.3	0.3	.	.
COc1ccc(COC(=O)C2=C(C)NC(=O)NC2c2ccc(F)cc2)cc1 (centres undefined)	-3.4	1.3	-2.2	-2.0	3.4	-1.2	.	.
CCOc1ccc(-c2ccc(SCC(=O)NC3CCCCC3)nn2)cc1	3.1	2.0	8.5*	-0.5	2.1	2.9	5.3	8.9*
CCCc1cc2c(=O)c(-c3ccccn3)coc2cc1OC	-0.4	0.8	10.8*	-0.9	3.1	1.5	17.6*	6.2*
Cc1sc(NC(=O)c2cc(-c3ccc(Cl)cc3)nc3ccccc23)c(C(N)=O)c1C	-1.6	-0.5	-0.4	-1.1	-2.0	-0.7	.	.
CN(Cc1ccccc1)S(=O)(=O)c1ccc2[nH]c(=O)ccc2c1	-2.0	0.9	8.7*	-1.1	-0.6	0.4	-1.0	2.5
CCCCCCN1CCN(C2CN(CCCC)S(=O)(=O)C2)CC1 (centres undefined)	0.6	.	8.7*	-0.8	-0.1	-0.7	-3.2	2.4
C=CCNC(=O)c1cc2sccc2n1C	0.3	1.1	-0.6	-1.4	1.0	0.5	.	.
O=C(OCN1C(=O)c2ccccc2C1=O)c1cccc(S(=O)(=O)N2CCOCC2)c1	-0.1	1.6	0.0	-0.3	0.5	-0.6	.	.
CN1/C(=C\C=C2/SC(=S)NC2=O)C(C)(C)c2ccccc21	-4.4	-3.9	-6.2	-2.5	-5.4	-2.6	.	.
SMILES	hcDAF-12 act	DAX1 inh-1	SMARCA2 activ	ssDAF12 agonist	hgDAF-12 ag	DAX1 inh-2	SMARCA2 act conf	VP16 Luc act
CC1CCC(NC(=O)C(C)N2C(=O)C3CCCCC3C2=O)CC1 (centres undefined)	1.9	1.1	9.3*	-1.0	1.6	-0.3	2.2	2.1
O=[N+]([O-])c1cccc2nc3ccccc3c(NCCCn3ccnc3[N+](=O)[O-])c12	0.7	1.7	-3.0	-0.9	-3.3	-2.9	.	.
O=C(COc1ccccc1Cl)NC(=O)NC1CCCC1	0.2	0.8	3.6	-1.3	5.0	1.3	.	.
S=C(N=Nc1ccccc1)NNc1ccccc1	11.3*	3.2	10.3*	0.1	12.5*	3.2	13.7*	7.7*
O=C(CNC(=O)c1ccc(Br)cc1)N/N=C/c1cccnc1	-1.7	-0.4	10.2*	-1.5	-2.6	-0.1	0.8	1.4
O=C(NC1=NCCS1)c1ccc(C(F)(F)F)cc1	1.3	1.3	1.9	-0.8	5.6	0.9	.	.
CC(=O)NC1C(=O)N=C(SCC(=O)NCc2ccccc2)NC1=O (centres undefined)	2.2	-0.8	10.5*	-1.1	0.2	0.3	-0.6	1.9
COc1ccc(Cl)cc1NC(=O)CSc1nnc(C)c(=O)n1N	-0.1	0.8	8.3*	-0.8	-0.4	-0.4	5.7	0.3
Cc1ccccc1NC(=O)c1cccc(C(F)(F)F)c1	0.1	-0.4	8.2*	-1.8	-1.4	0.0	4.9	1.5
N#C/C(=C\c1ccc(N2CCOCC2)o1)C(=O)NC1CCCCC1	-2.3	-2.6	-0.2	-1.1	-2.5	0.4	.	.
COC(=O)c1ccc2nc(-c3ccc(F)cc3)c(Cc3ccccc3C(F)(F)F)n2c1	2.3	.	9.1*	-1.2	-1.6	-0.5	-1.2	-0.8
COC(=O)c1cc(C(=O)Nc2nnc(CC(C)C)s2)cc([N+](=O)[O-])c1	0.1	-0.3	11.6*	-1.4	-2.4	0.1	2.7	3.2
O=C(N/N=C/c1ccccn1)c1ccc(Cl)cc1	0.6	0.7	13.3*	-0.2	-0.7	-0.1	-6.5	20.8*
CCOc1cc(N2CCOCC2)c(OCC)cc1NC(=O)[C@H](C)NC(=O)c1ccco1	3.0	-0.6	-3.2	-0.8	2.2	-0.2	.	.
COC(=O)Nc1ccc2ccc3c(NC(=O)OC)ccc4ccc1c2c43	-1.5	-0.5	2.0	-1.2	1.8	-1.3	.	.
CC1CCCN(CCCNC(=O)c2cc3c(Cl)nc4ccccc4c3s2)C1 (centres undefined)	0.0	0.2	14.7*	-0.7	2.4	1.1	26.5*	1.9
C/C(=N\NC(=O)c1ccc(NS(=O)(=O)c2cccs2)cc1)c1ccc(Cl)cc1	-0.8	0.0	9.1*	-0.9	7.0	0.1	3.2	-0.3
Cc1ccc(C(=O)NC2=NCCS2)cc1	2.9	.	8.8*	0.1	9.4	2.8	7.2	13.4*
O=C(/C=C/c1ccc2c(c1)OCCCO2)c1ccc2ccccc2c1O	-1.6	-0.1	1.3	-0.8	-1.6	0.4	.	.

From PubChem
